Bioassay records as filed in PubChem BioAssay.
NOMO-1 viab = STK33 inhibitor candidate reducing NOMO-1 cell viability; NOMO-1 AML viability, CellTiter-Glo luminescence, 72 h; inhibition, % (test concentration not listed); 37,000 tested, 7.5% active; AID 2330; in the data active = inhibition above about 80%
STK33 inh = human STK33 kinase inhibition | Q9BYT3 | ADP-Glo luminescence, MBP substrate | inhibition, % at 12.5 µM | 27,000 tested, 0.44% active; in the data active = inhibition above about 20%
Target sequence (Q9BYT3 whole entry, looked up): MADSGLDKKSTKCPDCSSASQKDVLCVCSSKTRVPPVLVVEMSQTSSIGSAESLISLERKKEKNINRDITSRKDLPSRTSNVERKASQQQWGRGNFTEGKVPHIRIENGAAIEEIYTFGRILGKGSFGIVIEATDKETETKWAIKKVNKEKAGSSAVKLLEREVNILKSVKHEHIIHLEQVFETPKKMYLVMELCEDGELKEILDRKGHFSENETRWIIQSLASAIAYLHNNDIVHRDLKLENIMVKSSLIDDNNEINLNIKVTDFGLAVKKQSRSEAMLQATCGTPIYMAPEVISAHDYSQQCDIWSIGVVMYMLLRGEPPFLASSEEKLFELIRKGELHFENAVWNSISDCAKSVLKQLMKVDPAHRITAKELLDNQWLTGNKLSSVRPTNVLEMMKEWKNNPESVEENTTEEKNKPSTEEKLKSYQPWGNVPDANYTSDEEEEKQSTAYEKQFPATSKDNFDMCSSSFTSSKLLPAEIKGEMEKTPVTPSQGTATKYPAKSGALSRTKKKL
PD-1 reversal = activators reversing PD-1 mediated T-cell inhibition. primary human CD4 T cells, PD-L1 beads, CellTiter-Glo 96 h. AID 2316. activation, % (no concentration beside the values). 29,000 tested, under 10 active; call rule not given here
Of the large screens only hits and unclear results are named; the others gave an inactive call. This excerpt belongs to a sample that is enriched for hits.

C[C@@H]1CN([C@@H](C)CO)C(=O)c2cccc(NC(=O)Nc3ccc(C(F)(F)F)cc3)c2O[C@@H]1CN(C)CC1CCCCC1	NOMO-1 viab 95 (no result: STK33 inh)
COc1ccc([N+](=O)[O-])cc1NC(=O)CN(c1ccc(Br)c(C)c1)S(C)(=O)=O	none (no result: PD-1 reversal)
CCOc1ccc(NC(=O)Cn2cnc3sc(C(N)=O)c(C)c3c2=O)cc1	none
CC(=O)c1ccc(NC(=O)COc2ccccc2C(N)=O)cc1	none
C[C@@H]1CN([C@H](C)CO)C(=O)c2cc(NC(=O)Cc3cn(C)c4ccccc34)ccc2O[C@@H]1CN(C)Cc1ccc(Oc2ccccc2)cc1	NOMO-1 viab 108 (no result: STK33 inh)
O=c1cc(CSc2n[nH]c(=O)n2-c2ccccc2)c2ccc(O)cc2o1	none (no result: STK33 inh)
CC(C)(C)SC(=O)c1cccnc1SCCS(=O)(=O)c1cccc(C(F)(F)F)c1	none (no result: STK33 inh)
COc1ccc([N+](=O)[O-])cc1NC(=O)CN(c1ccccc1Br)S(C)(=O)=O	none
CC(O)CCCC1Cc2cccc(O)c2C(=O)O1 (stereo not drawn)	none
C[C@H]1CN([C@@H](C)CO)C(=O)c2cccc(NC(=O)Nc3ccccc3)c2O[C@@H]1CN(C)Cc1ccc(C(F)(F)F)cc1	NOMO-1 viab 104.0 (no result: STK33 inh)
CNc1[nH]cnc(=S)c1N	none (no result: STK33 inh)
CC(C)(C)c1ccc(OC(=O)CCN2C(=O)C3C4C=CC(C5CC45)C3C2=O)cc1 (stereo not drawn)	none
CC(C)Cn1c(SCC(=O)c2ccc(Cl)cc2)nc2ccccc2c1=O	none
Cc1cc(O)c2c(c1)C(=O)C13C(C2=O)C(=O)C2C(O)C1C1C(O)C3C(=O)C3C(=O)c4c(O)cc(C)cc4C(=O)C321 (stereo not drawn)	NOMO-1 viab 109.7
CCN(CC(=O)Nc1ccc(I)cc1)S(=O)(=O)c1ccc(Cl)cc1	none
C[C@H]1CN([C@@H](C)CO)C(=O)c2cc(NC(=O)Cc3ccccc3)ccc2O[C@@H]1CN(C)Cc1ccc2c(c1)OCO2	none
O=C(CCCCCCCCc1ccccc1)c1c(O)cc(O)cc1O	none (no result: NOMO-1 viab, PD-1 reversal)
CC12CCC(C(=O)Nc3ccncc3)(c3nc4ccccc4nc31)C2(C)C (stereo not drawn)	none (no result: PD-1 reversal)
Cc1ccc(S(=O)(=O)N(C)C[C@@H]2Oc3c(NC(=O)c4nc5ccccc5s4)cccc3C(=O)N([C@H](C)CO)C[C@H]2C)cc1	NOMO-1 viab inconclusive (no result: STK33 inh)
C[C@H]1CN([C@@H](C)CO)C(=O)c2cccc(NC(=O)Nc3ccc4c(c3)OCO4)c2O[C@@H]1CN(C)Cc1ccc(C(=O)O)cc1	none (no result: STK33 inh, PD-1 reversal)
Cc1nc(-c2cc(C#N)c(SCCNS(=O)(=O)c3ccc(C(C)(C)C)cc3)nc2C)cs1	none (no result: STK33 inh)
C[C@H]1CN([C@@H](C)CO)C(=O)c2cc(NC(=O)Nc3ccccc3)ccc2O[C@H]1CN(C)C(=O)Nc1ccc(C(F)(F)F)cc1	none (no result: STK33 inh, PD-1 reversal)
Cc1ccc(S(=O)(=O)Nc2cccc3c2O[C@H](CN(C)C(=O)Nc2ccc(C(F)(F)F)cc2)[C@H](C)CN([C@H](C)CO)C3=O)cc1	NOMO-1 viab 90.3 (no result: STK33 inh)
Cc1ccc(C(=O)N(Cc2nc(-c3ccc(Cl)cc3)no2)C(C)C)cc1[N+](=O)[O-]	none
O=S(=O)(CCc1ccncc1)c1ccccc1	none (no result: STK33 inh)
Cc1ccc(OCC(=O)Nc2nc(C)cc(C)n2)cc1	none
C[C@H](CO)N1C[C@H](C)[C@H](CN(C)C(=O)Nc2ccc3c(c2)OCO3)Oc2ccc(NC(=O)Nc3ccc(C(F)(F)F)cc3)cc2C1=O	NOMO-1 viab 99.0
CCOC(=O)CC1Sc2ccccc2N=C1SCC(=O)Nc1cccc(C(F)(F)F)c1 (stereo not drawn)	NOMO-1 viab 126 (no result: STK33 inh)
CC(C)(O[C@@H]1O[C@H](CO)[C@@H](O)[C@H](O)[C@H]1O)[C@@H](O)COc1c2ccoc2cc2oc(=O)ccc12	none
C[C@H]1CN([C@@H](C)CO)C(=O)Cc2cc(NC(=O)Nc3ccc(C(F)(F)F)cc3)ccc2O[C@H]1CN(C)CC1CCCCC1	NOMO-1 viab 130
C[C@@H]1CN([C@@H](C)CO)C(=O)c2cc(NC(=O)Nc3cccc4ccccc34)ccc2O[C@@H]1CN(C)Cc1ccc(Oc2ccccc2)cc1	NOMO-1 viab 114 (no result: STK33 inh, PD-1 reversal)
COc1ccc(NC(=O)C(=O)NCC(=O)Nc2ccc(OC)c(Cl)c2)cc1	none (no result: PD-1 reversal)
O=C(O)c1ccccc1S(=O)c1ccc(Cl)cc1 (stereo not drawn)	none (no result: STK33 inh)
COc1ccc(CN(C)C[C@@H]2Oc3ccc(NC(=O)Nc4ccccc4)cc3CC(=O)N([C@@H](C)CO)C[C@@H]2C)cc1	none
Cc1ccc(C)c(NC(=O)CSc2ncnc3sc4c(c23)CCC4)c1	none (no result: PD-1 reversal)
CCOc1ccc2nc(NCCCO)[nH]c2c1	none (no result: PD-1 reversal)
C[C@@H]1CN([C@@H](C)CO)C(=O)c2cccc(NC(=O)c3ccc(-c4nccs4)cc3)c2O[C@H]1CN(C)Cc1ccc2c(c1)OCO2	NOMO-1 viab 103.0 (no result: STK33 inh)
Cc1ccc(C(=O)/C=C2/NCCNC2=O)cc1	none (no result: STK33 inh)
CC(=O)Oc1ccc(-c2coc3cc(OC(C)=O)cc(OC(C)=O)c3c2=O)cc1	none
Cc1ccc(S(=O)(=O)N[C@H](Cc2ccccc2)C(=O)CCl)cc1	NOMO-1 viab 98.2
C[C@H]1CN([C@@H](C)CO)C(=O)Cc2cc(NC(=O)Nc3ccccc3)ccc2O[C@@H]1CN(C)C(=O)Nc1ccc(C(F)(F)F)cc1	none
O=C(c1cc2ccccc2oc1=O)N(Cc1ccccc1)c1ccccn1	none
C[C@@H]1CN([C@H](C)CO)C(=O)c2cccc(NC(=O)Nc3ccc(C(F)(F)F)cc3)c2O[C@H]1CN(C)CC1CC1	NOMO-1 viab 84 (no result: STK33 inh, PD-1 reversal)
C[C@H](CO)N1C[C@H](C)[C@H](CN(C)Cc2ccc(-c3ccccc3)cc2)Oc2c(NC(=O)c3ccc(-c4nccs4)cc3)cccc2C1=O	NOMO-1 viab 88 (no result: STK33 inh)
C[C@@H]1CN([C@@H](C)CO)C(=O)c2cccc(NC(=O)C3CCCCC3)c2O[C@H]1CN(C)Cc1ccc(Oc2ccccc2)cc1	NOMO-1 viab 120 (no result: STK33 inh)
Cc1cccc(C)c1NC(=O)COc1cc(O)c2c(=O)cc(-c3ccccc3)oc2c1	NOMO-1 viab inconclusive
C[C@@H]1CN([C@@H](C)CO)C(=O)c2cc(NC(=O)C3CCCCC3)ccc2O[C@H]1CN(C)Cc1ccc(Oc2ccccc2)cc1	NOMO-1 viab 100
O=[n+]1cc(-c2ccccc2)n([O-])c2c1CCCC2	none (no result: STK33 inh)
C[C@H]1CN([C@@H](C)CO)C(=O)c2cc(NC(=O)C3CCCCC3)ccc2O[C@H]1CN(C)Cc1ccc(Oc2ccccc2)cc1	none
COc1cc(-c2oc3cc(O)c(OC)c(O)c3c(=O)c2OC)ccc1O	NOMO-1 viab 119.7
COC1OC(OC)C(O)(CC[C@@]2(O)[C@H](C)C[C@@H](O)C3[C@@](C)(CO)CCC[C@]32C)C1O (stereo partly drawn)	NOMO-1 viab 82
C[C@@H]1CN([C@H](C)CO)C(=O)Cc2cc(NC(=O)Nc3ccc(C(F)(F)F)cc3)ccc2O[C@@H]1CN(C)C(=O)Nc1ccc2c(c1)OCO2	NOMO-1 viab 113
C[C@@H]1CN([C@H](C)CO)C(=O)c2cccc(NC(=O)Nc3ccc4c(c3)OCO4)c2O[C@H]1CN(C)Cc1ccc(C(=O)O)cc1	none (no result: STK33 inh, PD-1 reversal)
CC1=CCC[C@@H]2[C@](CCc3ccoc3)(C(=O)O)[C@H](C)CC[C@@]12C	none
C[C@@H]1CN([C@@H](C)CO)C(=O)c2cccc(NC(=O)Nc3ccc4c(c3)OCO4)c2O[C@@H]1CN(C)C(=O)Nc1ccc2c(c1)OCO2	none (no result: STK33 inh)
C[C@H](CO)N1C[C@H](C)[C@@H](CN(C)Cc2ccc3c(c2)OCO3)Oc2c(NC(=O)c3ccc(-c4nccs4)cc3)cccc2C1=O	none (no result: STK33 inh)
